Reference: PubChem BioAssay (NCI)
The panel holds about 83,000 compounds, 20% with a hit somewhere; the sample as a whole holds those more often.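 Negative percent growth values reflect cell death: -40 means 40% of the cells present at the start died, and -100 means all died.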 Calls of active or inactive are those of the source. Rule for the calls: active = growth percent below 10; inactive = the rest.

test system: MDA-MB-468 breast; experiment: NCI-60 one-dose screen, 48 h (100 = growth as untreated, 0 = no growth, -100 = all killed); details: 10 µM unless noted

Structure (SMILES) | growth
O=C(O)c1cc(C(F)(F)F)cc(C(F)(F)F)c1 | 109% (inactive)
COc1ccc2[nH]c(=O)c3c4ccccc4cn3c2c1 | 38% (inactive)
COc1ccc(C(=O)c2sc3nc(C)cc(C)c3c2N)cc1OC | 88% (inactive)
C[C@@H]1C[C@H]2C(=O)O[C@@H](C)C(NC(=O)[C@H](Cc3cc(F)cc(F)c3)NC(=O)Nc3ccc(Cl)cc3F)C(=O)N3CCC[C@H]3C(=O)N3CCCC[C@H]3C(=O)N[C@@H](CO)C(=O)N2C1 (stereo not given in full) | -10.4% (active)
COc1cccc(/C=C2\COc3ccc(O)c(O)c3C2=O)c1OC | -19.2% (active)
O=C(c1ccc(Nc2nccc(NCCCNc3ccnc4cc(Cl)ccc34)n2)cc1)N1CCCCC1 | 29.5% (inactive)
COc1ccc2c(c1)c(CC(=O)O)c(C)n2C(=O)c1ccc(Cl)cc1 | 96.4% (inactive)
CC/C=C\C[C@H]1C/C=C2/C(=O)C(Cl)=C[C@@H]2C/C=C\CCCC(=O)O1 | -69.2% (active)
Cc1cc(C)nc(NS(=O)(=O)c2ccc(Nc3ccc4c5c(n(CCCN(C)C)c(=O)c4c3)-c3ccccc3C5=O)cc2)n1 | 111% (inactive)
O=[N+]([O-])c1ccccc1Nc1ccc2ccccc2c1 | 80.4% (inactive)
Cc1nnc(/N=C2\NC(=O)/C(=C/c3ccc(N(C)C)cc3)S2)s1 | 87.2% (inactive)
O=C(Nc1ccc(Cl)cc1F)c1cc(Br)ccc1O | 0.453% (active)
C=C1SC(=Nc2c(C)cccc2C)N(c2nc(Cl)nc(Cl)n2)C12CCCCC2 | 101% (inactive)
CC(CN)[C@@H]1CC[C@]2(CO)CC[C@]3(C)[C@H](CC[C@@H]4[C@@]5(C)CCC(NCCO)C(C)(C)[C@@H]5CC[C@]43C)[C@@H]12 (stereo not given in full) | 11.8% (inactive)
Cc1ccc2c(n1)C(=O)C(Cl)=C(Nc1cccc(C)c1C)C2=O | -63.3% (active)
COc1cc(Cn2cc3c(c2)-c2onc(CO)c2CC3)cc(OC)c1OC | 81.6% (inactive)
C(=N\Nc1ncc(-c2cc3cc4c(cc3o2)OCO4)s1)/c1c[nH]c2ccccc12 | 0.523% (active)
COc1ccccc1-c1nc2ccc3[nH]ncc3c2c2c1CCCC2 | 47.4% (inactive)
CCCc1c(OC(=O)c2ccccc2)nc2[nH]c(=O)sc2c1C | 84.4% (inactive)
Cn1nc(CC#N)c2c(=N)n(N)cnc21 | 106% (inactive)

Structure (SMILES) | growth
O=C(c1ccc(O)cc1)C1[C@H](c2ccc(Cl)cc2)[C@@H](c2ccccc2)NC12C(=O)Nc1ccc(Cl)cc12 (stereo not given in full) | 39.4% (inactive)
CC(Nc1c(C#N)cnc2ccc(-c3cncc(O)c3)cc12)c1ccccc1 (stereo not given) | -37% (active)
Cc1ccc(Nc2nc(N)nc(N)c2N=O)cc1Cl | 40% (inactive)
CCCCCCN(CCCCCC)CC(O)c1cccc2ccc(Cl)cc12 (stereo not given) | 87.6% (inactive)
CCCCOC(=O)c1cc(O)c(O)c(O)c1 | 96.5% (inactive)
CNC1CCc2c(sc(NC(=O)c3ccc(C(C)(C)C)cc3)c2C(N)=O)C1 (stereo not given) | -37.2% (active)
CCC(CC)C(=O)OC(C)COc1ccc(C(C)(C)C)cc1 (stereo not given) | 94.6% (inactive)
C[n+]1cccc(NC(=O)c2ccc3ccc4ccc(C(=O)Nc5ccc[n+](C)c5)nc4c3n2)c1 | -15.9% (active)
Cc1nc2sccn2c1-c1csc(Nc2ccccc2Cl)n1 | 19% (inactive)
COc1cc(-c2nc(-c3nnc(-c4ccc(F)c(Cl)c4)o3)c3ccccn23)cc(OC)c1OC | 52.5% (inactive)
COc1cccc(-c2nnc(COc3ccc(-c4nc5ccc(C)cc5[nH]4)cc3OC)o2)c1 | 71% (inactive)
CCN(CC)c1ccc(-c2cc(-c3cc(OC)c(OC)c(OC)c3)nc(N3CCC(O)CC3)c2C#N)cc1 | -48.2% (active)
COc1ccc(C(=O)c2cc(C)c(OC)c(C)c2)c(OC)c1OC(=O)C(Cl)Cl | 11.4% (inactive)
OCCNc1nc(NCCO)nc(Nc2ccc(C3=NN(c4cc(Cl)cc(Cl)c4)C(c4ccc(C(F)(F)F)cc4)C3)cc2)n1 (stereo not given) | 39.7% (inactive)
Cn1nc(-c2ccccc2)c2c(-c3ccccc3)onc2c1=O | 15.1% (inactive)
O=C(O)c1cccc2c1C(=O)N(c1ccc3c(c1)Cc1ccccc1-3)C2=O | 107% (inactive)
Cc1ccc(/C=C(/C#N)n2nnc3cccc(F)c32)cc1 | -16.1% (active)
CCc1cccc(NC(=O)CNc2cc(S(=O)(=O)N(C)C)cc(C)c2C)c1 | 87.3% (inactive)
c1ccc(-c2nnn(-c3ccccc3)n2)cc1 | 111% (inactive)
Nc1c(O)c(S(=O)(=O)O)c(O)c2c1C(=O)c1ccccc1C2=O | 1.06% (active)
